The target of the first test is RSPH9. Nature of the test: pooled miR-30 sensor sort-seq; sequence = guide strand. Particulars: shRNA.
Consider TTAACCAGCATAAGAGACGTGA, for which the sensor-assay potency score (higher = more potent) was determined as 0.0215.

As for TAGCCATAGTTCTTGGTGCGGG, the sensor-assay potency score (higher = more potent) was -0.956.

As for TCAATGACAGACACCAAGCGGG, the sensor-assay potency score (higher = more potent) was -0.168.

The sequence TCTTATTCTTTAGCTCAACAGG had a sensor-assay potency score (higher = more potent) of -1.48.

As to TTTAGCTCAACAGGCTCCCTGA, the sensor-assay potency score (higher = more potent) was -0.548.

As for TATTTCTTCTTCAAAGACTTTT, the sensor-assay potency score (higher = more potent) was -0.914.

Sequence TTGATCTGGACCACTATTTCTT registered a sensor-assay potency score (higher = more potent) of -0.0516.

In another test the target is RTF1. Described as above. The following applies: shRNA.
In turn, TTGAGACAAACTCTAAACGGAA had a sensor-assay potency score (higher = more potent) of -0.778.

Turning to TTTGAGACAAACTCTAAACGGA, the sensor-assay potency score (higher = more potent) came out at 0.185.

Sequence TTCTTGATTTCAAATCTTCTTT had a sensor-assay potency score (higher = more potent) of -0.27.

TACTTTGAACAGATCTTCTGAG gave a sensor-assay potency score (higher = more potent) of 0.376.

TACAATCTCTTCAATGTCCTGA returned a sensor-assay potency score (higher = more potent) of 0.771.

For TTTCTCTGTCATCTGTTCCAGA, the sensor-assay potency score (higher = more potent) was -0.00304.

With TTCGTTTTTCTCGCTCTGCTTT, the sensor-assay potency score (higher = more potent) is -0.471.

With TTTTTCTTGATTTCAAATCTTC, the sensor-assay potency score (higher = more potent) was -0.239.

TTGAGATTTCTTGTCTAGTTTC gave a sensor-assay potency score (higher = more potent) of -0.921.

The sequence ATTGATTTCATCTAGAGTGGGC displayed a sensor-assay potency score (higher = more potent) of 0.501.

The sequence TTCATCATCAGAGTAGACCTCA yielded a sensor-assay potency score (higher = more potent) of 0.818.

A further test addresses RTN4. Described as above. The following applies: shRNA.
On to TTTCTGAGTATTCTAATTCTGA, for which the sensor-assay potency score (higher = more potent) was -0.686.

Take TAACTAACTTCTCTTCTTCATC: the sensor-assay potency score (higher = more potent) was -0.896.

For TAAAGATCTAACAACGATCTGT, the sensor-assay potency score (higher = more potent) amounted to 0.175.

On to TTTTGTGTTATCTAAACTGAGC, for which the sensor-assay potency score (higher = more potent) was -0.981.

Consider TTCTAGGTCAGTATATTCCCTG, for which the sensor-assay potency score (higher = more potent) was -0.784.

For the sequence TTCACTTTCACATGCTTCCTGT, the sensor-assay potency score (higher = more potent) was -0.0605.

On to TTTCTGAAGACACAACTTCATC, for which the sensor-assay potency score (higher = more potent) was -1.21.

TATTACTAACTAACTTCTCTTC: the sensor-assay potency score (higher = more potent) is -0.121.

The sequence TAAATCTCTATCTATGAGTAGA registered a sensor-assay potency score (higher = more potent) of -0.547.

As to TATCTGTTGTGACATAATCTGT, the sensor-assay potency score (higher = more potent) is -0.595.

For TTTCTGAAGTAGGATCTCCTAA, the sensor-assay potency score (higher = more potent) was -0.155.

As to TTGTGACATAATCTGTCTCAGA, the sensor-assay potency score (higher = more potent) is -1.04.

The target of another test is RTTN. Described as above. Particulars: shRNA.
The sequence TTAATAACCAGCTCTCTTCTGT showed a sensor-assay potency score (higher = more potent) of 0.265.

With TTTAATAACACCATCCTCCTTT, the sensor-assay potency score (higher = more potent) was 0.89.

For the sequence TTCAGGAGTAACTTCAACCAAA, the sensor-assay potency score (higher = more potent) is -0.732.

TTAGTAAGTCTAGACAGCCATC: the sensor-assay potency score (higher = more potent) was -1.38.

TAGAGATTTCTGATTTTCCTGA came in with a sensor-assay potency score (higher = more potent) of 0.353.

As for TACTCTTCTGAATTACTCCTTT, the sensor-assay potency score (higher = more potent) came out at 0.0347.

TTTCCTGTCAGTAACTTCCATG displayed a sensor-assay potency score (higher = more potent) of -0.534.

In turn, TATCATCTGTTTCTTCTCGTGC gave a sensor-assay potency score (higher = more potent) of 0.159.

Turning to TTGTATTTGCTCATCTCTGTTA, the sensor-assay potency score (higher = more potent) is -0.347.

These data come from the OligoGym collection.
Note: reference of the scale not given here.
